# Unmarked numbers belong to inactive results. The rule behind the calls is not given here.
# Molecular target: Pantothenate synthetase (Mycobacterium tuberculosis (strain ATCC 25618 / H37Rv)) (UniProt P9WIL5)
# Assay: Coupled enzyme confirmation of inhibitors against recombinant Mtb PanC (AID 375);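 note: 0% = full reaction with vehicle and 100% = no enzyme background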
# Settings: coupled enzyme assay; at 10 µM, active compounds read high
# Pantothenate synthetase (Mycobacterium tuberculosis (strain ATCC 25618 / H37Rv)), sequence (P9WIL5 whole entry, looked up): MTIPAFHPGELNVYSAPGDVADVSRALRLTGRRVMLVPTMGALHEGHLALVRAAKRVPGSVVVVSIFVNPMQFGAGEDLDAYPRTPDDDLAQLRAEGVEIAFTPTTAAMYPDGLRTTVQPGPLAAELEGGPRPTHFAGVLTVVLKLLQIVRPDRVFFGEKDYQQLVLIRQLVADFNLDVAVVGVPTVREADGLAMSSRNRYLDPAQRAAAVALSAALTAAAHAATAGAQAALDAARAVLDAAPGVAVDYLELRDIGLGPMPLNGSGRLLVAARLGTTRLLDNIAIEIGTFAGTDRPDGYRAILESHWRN
row,SMILES,inhibition [%]
1,c1ccc(CN2CCN(CCCNc3ccc4nnc(-c5ccccc5)n4n3)CC2)cc1,10
2,COc1cccc(-n2c(SCC(=O)OC(C)C)nnc2-c2cccnc2)c1,2
3,O=c1nc(N2CCCC2)nc(Nc2ccccc2)[nH]1,0
4,CC1=C(C(=O)N2CCOCC2)C(c2ccsc2)C2=C(CCCC2=O)N1 (stereo not given),0
5,CN1CCC(=C2c3ccccc3CC(=O)c3sccc32)CC1,2
6,CCn1c(SCC(=O)c2ccc3c(c2)OCCO3)nnc1-c1ccco1,11
7,CCOc1cc(C2NC(=O)NC(O)(C(F)(F)F)C2C(=O)c2ccccc2)ccc1OC (stereo not given),3
8,COc1ccc2nc(NC(=O)c3ccoc3C)sc2c1,0
9,COC(=O)c1c(O)ccc(Oc2ccccc2)c1C(=O)OC,0
10,CC(C)(C)n1nnnc1CN1CCN(C2CCCC2)CC1,3
11,CC(C)(C)OC(=O)N1CCN(c2ccc(NC(=O)c3cc4ccccc4oc3=O)cc2)CC1,6
12,CCOCCCNC(=O)C1CC(=O)N(C2CCCC2)C1 (stereo not given),2
13,Cc1nn(-c2ccccc2)c(C)c1C(=O)OCC(=O)c1c(N)n(CC(C)C)c(=O)n(C)c1=O,9
14,CC(=O)Nc1cccc(-c2nnc(-c3ccccc3)o2)c1,4
15,CCOC(=O)C1CCN(c2c(N3CCCCCC3)c(=O)c2=O)CC1,2
16,CC(=O)c1ccc(-n2nnnc2SCC(=O)N2CCc3ccccc3C2)cc1,0
17,COc1cc(OC)cc(-n2nnnc2SCC(=O)N2CCCC2)c1,0
18,COCCN1CN(S(=O)(=O)c2ccccc2)c2nc3ccccc3nc21,0
19,CCN(CCCNC(=O)COc1cc(=O)n(CC)c2ccccc12)c1ccccc1,0
20,COc1ccc(C2C(C#N)=C(N)Oc3cc4c(cc32)OCO4)cc1 (stereo not given),0

row,SMILES,inhibition [%]
1,Cc1nnc(C)c2c(C)n(-c3ccc(Br)cc3)c(C)c12,0
2,Cc1cc(C(=O)N2CCCc3ccccc32)no1,3
3,O=C(Nc1ccccc1C(=O)N1CCOCC1)c1ccncc1,0
4,COc1ccccc1N1CCN(c2nc3ccccc3nc2C(C#N)C(=O)OC(C)C)CC1 (stereo not given),1
5,Cc1cc(C)n(-c2nc3sc4c(c3c3nnc(SC(C)C)n23)CC(C)(C)OC4)n1,0
6,COc1ccc(CNc2nc3nc(C)c(Cl)c(C)n3n2)cc1OC,6
7,CCN1CCN(S(=O)(=O)Cc2ccccc2)CC1,0
8,Cn1c(-c2ccc(F)cc2)cnc1SCC(=O)Nc1ccccc1N1CCOCC1,0
9,CC(=O)NS(=O)(=O)c1ccc(NC(=O)c2ccccc2F)cc1,0
10,COc1ccc(OC)c(S(=O)(=O)Nc2ccccc2SC)c1,3
11,CCN(CC)S(=O)(=O)c1cccc2c(N(C)C)cccc12,0
12,O=C(OCC#CCSc1nc2ccccc2s1)c1ccco1,3
13,CCn1c(SCC(=O)Nc2cc(C)on2)nc2sc3c(c2c1=O)CCCC3,0
14,Cc1c(C(=O)OCC(C)C)[nH]c2c1C(=O)CC(c1ccco1)C2 (stereo not given),1
15,Cc1ccc(S(=O)(=O)N2CCN(c3nc(C)nc4sc(C)c(C)c34)CC2)cc1,2
16,CCOCCCNC(=O)C1CCN(C(=O)Nc2ccc(Cl)cc2)CC1,3
17,CC1=C(/C=C/C(C)=C/C=C/C(C)=C/C(=O)O)C(C)(C)CCC1,0
18,CCOc1cccc(-n2nnnc2-c2ccc(OC)cc2)c1,9
19,O=S(=O)(NCC1CCCO1)c1ccc2c(c1)OCCO2 (stereo not given),0
20,Cc1noc(C)c1C(=O)Nc1ccc(Cl)cc1C(F)(F)F,4

# From PubChem BioAssay
